{
  "source": "PubChem BioAssay AID1851",
  "about": "(National Center for Advancing Translational Sciences (NCATS), 2009)",
  "note": "Hit rate of the full screen: of about 16,000 compounds, about 5,100 (32%) were called active. About 25% were inconclusive and are not listed. The list shows a part of the results. Unmarked numbers belong to inactive results. Calls come from the whole dose curve; as a rule, active = well fitted curve in the direction sought with a large enough effect; inconclusive = small, poorly fitted or top-dose-only effect, or effect the other way; inactive = no such curve, though single readings can be large or run the other way. % is set by controls: 0 for no effect and ±100 for the full control effect.",
  "data": [
    {"molecular_target": "Cytochrome P450 3A4 (Homo sapiens) (UniProt P08684)", "sequence (P08684 whole entry, looked up)": "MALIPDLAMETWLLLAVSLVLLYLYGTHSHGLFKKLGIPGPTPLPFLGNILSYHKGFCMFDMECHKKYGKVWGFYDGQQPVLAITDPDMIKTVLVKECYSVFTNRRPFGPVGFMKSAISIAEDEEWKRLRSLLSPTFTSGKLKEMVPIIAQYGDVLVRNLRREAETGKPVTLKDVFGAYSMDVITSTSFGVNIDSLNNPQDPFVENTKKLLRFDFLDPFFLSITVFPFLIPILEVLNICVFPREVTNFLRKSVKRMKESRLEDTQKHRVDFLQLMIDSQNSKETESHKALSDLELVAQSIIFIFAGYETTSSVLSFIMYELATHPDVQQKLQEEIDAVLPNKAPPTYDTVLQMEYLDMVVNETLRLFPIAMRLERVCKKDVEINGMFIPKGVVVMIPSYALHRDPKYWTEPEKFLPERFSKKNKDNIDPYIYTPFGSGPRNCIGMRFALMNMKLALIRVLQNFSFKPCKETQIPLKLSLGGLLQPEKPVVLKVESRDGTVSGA", "experiment": "Cytochrome panel assay with activity outcomes", "conditions": "recombinant CYP, pro-luciferin dealkylation, luminescence, p450-cyp3a4; series mostly up to 57.1 µM; activity, negative = inhibition: at the top concentration", "values": [
      {"smiles": "c1coc(CN2CCN(C(c3cccs3)c3nnnn3C3CCCC3)CC2)c1", "note": "(stereo not given)", "AC50": "14.1 µM (active)"},
      {"smiles": "CCOc1ccc(-c2cc(CCCC(=O)NCCc3ccc(OC)c(OC)c3OC)no2)cc1", "AC50": "7.08 µM (active)"},
      {"smiles": "COc1ccc2cc3cc(C(=O)Nc4ccc5c(c4)OCO5)oc3nc2c1", "AC50": "0.355 µM (active)"},
      {"smiles": "O[C@@H](c1cc(C(F)(F)F)nc2c(Cl)cc(Cl)cc12)[C@@H]1CCCCN1", "activity, negative = inhibition": "-21% [at 11.4 µM]"},
      {"smiles": "N/C(=N\\OC(=O)c1cc(-c2ccccc2)nc2ccccc12)c1ccc(Cl)cc1", "activity, negative = inhibition": "28.2%"},
      {"smiles": "c1csc(CNc2nc(-c3ccc4c(c3)OCO4)nc3ccccc23)c1", "AC50": "1 µM (active)"},
      {"smiles": "C/C(=C\\C(=O)c1ccc(Br)cc1)NCc1ccc2c(c1)OCO2", "AC50": "2.51 µM (active)"},
      {"smiles": "c1csc(CNc2ccnc(-c3ccoc3)n2)c1", "AC50": "7.94 µM (active)"},
      {"smiles": "COc1ccc(S(=O)(=O)NNC(=O)C2Cc3c(ccc4ccccc34)O2)cc1", "note": "(stereo not given)", "AC50": "10 µM (active)"},
      {"smiles": "C[C@@H](C(=O)Nc1ccc2ccccc2c1)[C@H]1C[C@]1(C)[C@H](NC(=O)OCc1ccccc1)c1ccccc1", "AC50": "2.51 µM (active)"},
      {"smiles": "CCOc1cc(/C=C2\\N=C(C)OC2=O)cc(Br)c1OCC(=O)OC", "AC50": "10 µM (active)"},
      {"smiles": "Cc1[nH]c2ccccc2c1/C=C/c1cc[n+](C)cc1", "activity, negative = inhibition": "-9.6%"},
      {"smiles": "COC(=O)[C@H](C)[C@H]1C[C@]1(C)[C@H](NC(=O)OCc1ccccc1)c1ccccc1", "AC50": "7.94 µM (active)"},
      {"smiles": "CC(C)(C)N1C(=O)[C@H]2[C@H]3[C@H](O)[C@H](O)C/C(=N/NC(=O)OCc4ccccc4)[C@@H]3CC[C@@H]2C1=O", "activity, negative = inhibition": "-15% [at 11.4 µM]"},
      {"smiles": "CC[C@H]1C2=C3C(CC[C@H]4C(OCc5ccc(F)cc5C(F)(F)F)OC[C@](C)([C@@H]34)N(C(=O)OC(C)(C)C)C2)C2COC(=O)OCC21", "note": "(stereo not given in full)", "AC50": "20 µM (active)"},
      {"smiles": "O=c1[nH][nH]c(=S)c(=O)[nH]1", "activity, negative = inhibition": "-14.1% [at 11.4 µM]"},
      {"smiles": "Cc1ccc2ncc([N+](=O)[O-])n2c1", "activity, negative = inhibition": "12.5%"},
      {"smiles": "COc1ccc(Oc2ncc3nc(C)c(=O)n(-c4ccc(OC)cc4)c3n2)cc1", "AC50": "3.98 µM (active)"},
      {"smiles": "Cc1cnc(CNc2ccnc(-c3ccccc3C(F)(F)F)n2)cn1", "activity, negative = inhibition": "-6.93%"},
      {"smiles": "CC[N+](CC)(CC)CCOc1ccc(/C=C\\c2ccccc2)cc1", "activity, negative = inhibition": "-9.87%"},
      {"smiles": "CN(C)c1nc(-c2cccnc2)nc2ccccc12", "AC50": "7.94 µM (active)"},
      {"smiles": "Cc1c2c(nc3ccccc13)-c1cccc(=O)n1C2", "AC50": "12.6 µM (active)"},
      {"smiles": "Cc1ccc(C(=O)O/N=C/c2c(Cl)n(C)c3ccccc23)cc1", "activity, negative = inhibition": "-15.1%"},
      {"smiles": "NCCCCCCCCCCN", "activity, negative = inhibition": "3.58%"},
      {"smiles": "CCSc1nc2c(c(=O)[nH]1)C(c1ccncc1)C(C(=O)OC(C)C)=C(C)N2", "note": "(stereo not given)", "AC50": "1.12 µM (active)"},
      {"smiles": "CNC(=S)N1CCN(c2ccccc2OC)CC1", "AC50": "10 µM (active)"},
      {"smiles": "CCOC(=O)N/N=C1/C[C@@H](O)[C@@H](O)[C@@H]2[C@@H]3C(=O)N(CC)C(=O)[C@H]3CC[C@@H]12", "activity, negative = inhibition": "-14.4% [at 11.4 µM]"},
      {"smiles": "Cc1ccccc1/C=C\\C1=NCCN1", "activity, negative = inhibition": "-6.57%"},
      {"smiles": "COc1ccc(CCNC(=O)CC(NS(=O)(=O)c2ccc(NC(C)=O)cc2)C(C)C)cc1OC", "note": "(stereo not given)", "AC50": "15.8 µM (active)"},
      {"smiles": "Cc1ccc(N=Nc2c(N)n(-c3ccccc3)[nH]c2=O)cc1", "AC50": "11.2 µM (active)"},
      {"smiles": "O=C(NCc1cn(-c2ccccc2)nc1-c1ccccc1)c1cc([N+](=O)[O-])cc([N+](=O)[O-])c1", "AC50": "2.51 µM (active)"},
      {"smiles": "CC(C)N1CCN(c2ccncc2S(=O)(=O)N2CCCCC2)CC1", "AC50": "3.16 µM (active)"},
      {"smiles": "COc1ccc(C(C)=O)c(OC(=O)c2ccco2)c1", "activity, negative = inhibition": "-5.71%"},
      {"smiles": "CSCC[C@@H]1NC(=O)C/C=C\\[C@@H](C)COC(=O)[C@H](C)COC1=O", "activity, negative = inhibition": "-24% [at 11.4 µM]"},
      {"smiles": "COc1ccc(OC)c(/C=N/NC(=O)c2csc3ccccc23)c1", "activity, negative = inhibition": "3.57% [at 2.29 µM]"},
      {"smiles": "CCN(CC)C(=O)Cn1cc(/C=C(\\C#N)C(=O)N2CCN(c3ccccc3)CC2)c2ccccc21", "AC50": "0.891 µM (active)"},
      {"smiles": "CC(=O)NCCNc1ncnc2ccc(-c3ccccc3C)cc12", "AC50": "12.6 µM (active)"},
      {"smiles": "COC(=O)N1CCC2(CCCN(C(=O)Nc3ccccc3)C2)CC1", "activity, negative = inhibition": "-23.6%"},
      {"smiles": "O=C(O)[C@@H]1CCCNC1", "activity, negative = inhibition": "-0.161% [at 25.6 µM]"},
      {"smiles": "COc1cc2c3c(c1OC)C1(C=CC(=O)C=C1)CC3N(C(=O)c1ccccc1)CC2", "note": "(stereo not given)", "activity, negative = inhibition": "1.64%"},
      {"smiles": "CCOc1ccc(Cl)cc1CNCCNCCO", "AC50": "inactive"},
      {"smiles": "CCC(=O)NNC(=O)CCC(=O)Nc1ccccc1", "activity, negative = inhibition": "0.807%"},
      {"smiles": "CCOC(=O)Cc1csc(NC(=O)c2ccc(S(=O)(=O)N3CCCCC3)cc2)n1", "activity, negative = inhibition": "24.5%"},
      {"smiles": "COCCNc1ccnc(-c2cccc(NS(C)(=O)=O)c2)n1", "AC50": "25.1 µM (active)"},
      {"smiles": "CC(C)N(CCNC(=O)C1CCN(S(=O)(=O)N2CCOCC2)CC1)Cc1ccccc1", "activity, negative = inhibition": "22.3%"},
      {"smiles": "CN(C)CCCN1c2ccccc2C(C)(C)c2ccccc21", "activity, negative = inhibition": "-18.6% [at 11.4 µM]"},
      {"smiles": "CC(C)NC(=O)c1ccc2c(=O)n(Cc3ccco3)c(=S)[nH]c2c1", "activity, negative = inhibition": "-26%"},
      {"smiles": "O=c1c(-c2ccccc2)nc2cnc(N3CCOCC3)nc2n1C1CC1", "activity, negative = inhibition": "7.55%"},
      {"smiles": "CCN(C1CCCCC1)S(=O)(=O)c1ccc(S(=O)(=O)NCc2ccncc2)cc1", "AC50": "7.08 µM (active)"},
      {"smiles": "C#CCCCCCCCCCCCCCCCC(=O)O", "activity, negative = inhibition": "-17.5%"},
      {"smiles": "CC(C)CN1CCC2(CC1)CCN(C(=O)c1cc(C(F)(F)F)cc(C(F)(F)F)c1)CC2", "activity, negative = inhibition": "24.6%"},
      {"smiles": "NS(=O)(=O)c1cccc2c1c([N+](=O)[O-])cc1[nH]c(=O)c(=O)[nH]c12", "activity, negative = inhibition": "-7.86%"},
      {"smiles": "O=C1c2ccccc2C(=O)c2c(NC3CCCCC3)ccc(Nc3ccc(S(=O)(=O)O)cc3)c21", "activity, negative = inhibition": "-21.4% [at 11.4 µM]"},
      {"smiles": "O=C(ON=C1CCN(S(=O)(=O)c2ccccc2)CC1)c1ccccc1", "activity, negative = inhibition": "2.57%"},
      {"smiles": "CC(=O)N(CC(=O)O)c1ccccc1C(=O)O", "activity, negative = inhibition": "-0.567%"},
      {"smiles": "COCC(=O)N1CCC2(CC1)CN(Cc1ccccc1OC)C2", "activity, negative = inhibition": "19.7%"},
      {"smiles": "O=C(Nc1cccc(F)c1)N1CC2(CCN(S(=O)(=O)c3ccccc3)CC2)C1", "activity, negative = inhibition": "-16.5%"},
      {"smiles": "O=C(N/N=C/c1cccc(C(F)(F)F)c1)C1CCN(c2ncc(C(F)(F)F)cc2Cl)CC1", "activity, negative = inhibition": "-7.12%"},
      {"smiles": "O=C(Nc1cccc(NC(=O)c2ccccc2[N+](=O)[O-])n1)c1ccccc1[N+](=O)[O-]", "AC50": "10 µM (active)"},
      {"smiles": "COc1ccc2c(c1)c(CC(=O)OCC(=O)O)c(C)n2C(=O)c1ccc(Cl)cc1", "activity, negative = inhibition": "-11.9% [at 25.6 µM]"}
    ]}
  ]
}
